Drawing on PubChem BioAssay (NCI), this text covers growth for 35 molecules.

The panel holds about 83,000 compounds, 20% with a hit somewhere; the sample as a whole holds those more often.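 Treatment: one concentration, 48 hours, 96-well format. Scoring: percent growth, with anything below 10 considered active.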 Values without a mark were called inactive. Active and inactive are the calls of the source.

For one test, the system named is HT29 colon. The experiment in a line: NCI-60 one-dose screen, 48 h (100 = growth as untreated, 0 = no growth, -100 = all killed). The following applies: 10 µM unless noted.
With `O=C(O)c1ccc(-n2cc(CNc3ccc(F)cc3)c(-c3ccc(C(F)(F)F)cc3)n2)cc1`, the growth was 96.9%. The same measure, in the same setting: under `Oc1ccc(CSc2nnc(-c3ccncc3)o2)c2cccnc12` stands 20.7%; under `COc1ccc(C2C(C#N)=C(N)Oc3c2sc2ccc(C)cc32)cc1` (stereo unspecified), 25.3%. Still for that read-out and setting: under `Oc1ccc(CSc2nnc(-c3ccncc3)n2-c2ccccc2)c2cccnc12` stands 96%. On the same count and under the same terms, the figure for `Oc1ccc(CSc2nnc(-c3cnccn3)n2-c2ccccc2)c2cccnc12` is 79.5%.

Take `O=C(COc1ccc(/C=C2\SC(=O)NC2=O)cc1)Nc1ccc(C(=O)/C=C/c2cc3ccccc3nc2Cl)cc1`: the growth is 4.19% (active).

As for `COc1ccc(N2CCN(C(=O)CSc3ccc(-c4nc5cc(C)c(C)cc5[nH]4)cn3)CC2)cc1`, the growth is 85.7%.

The next test deals with SNB-75 CNS. Described as above. The conditions noted are these: 10 µM unless noted.
As to `COc1cnc2c(c1)C(=O)c1c-2n(CCCNCC2CC2)c(=O)c2cc(F)ccc12`, the growth was -7.63% (active). Consider `O=C(NCCCNc1cc(-c2cn(-c3ccccc3)nc2-c2cccc(O)c2)ccn1)Nc1cc(C(F)(F)F)cc(C(F)(F)F)c1`, for which the growth is 64.2%. On the same count and under the same terms, under `COc1ccc(-c2ccnc3c(C#N)c(Nc4ccccc4)nn23)cc1OC` stands 51.4%; under `COc1ccc(C2C(C#N)=C(N)Oc3c2sc2ccc(C)cc32)cc1` (stereo unspecified), -3.3% (active).

Another test concerns SNB-19 CNS. The test is described as above. The conditions noted are these: 10 µM unless noted.
As to `NC(=O)N1N=C(c2cc3ccccc3oc2=O)CC1c1cn(-c2ccccc2)nc1-c1ccc(Cl)cc1` (stereo unspecified), the growth is 45%. Same read-out and setting: under `O=C(Nc1cc(F)cc2cccnc12)c1cnc(N2CCOCC2)cn1` stands 88.6%; under `O=C1[C@H]2Cc3c([nH]c4ccccc34)[C@@H](c3c(Cl)cccc3Cl)N2C(=O)CN1C1CCN(Cc2ccccc2)CC1`, 89.6%.

In the case of `COc1cc(/C=N/n2cnc3oc(-c4ccccc4)cc3c2=N)cc(CN2CCN(C)CC2)c1O`, the growth is 110%. Still for that read-out and setting: under `Oc1ccc(-c2nnc(SCc3ccc(O)c4ncccc34)n2-c2ccccc2)cc1` stands 14.7%; under `CN(C)C(=O)c1ccccc1-n1cnc2ccccc2c1=O`, 95.2%; under `Oc1ccc(CSc2nnc(-c3ccc(Cl)cc3)o2)c2cccnc12`, 16.5%.

Consider `NNC(=O)c1sc2nc(-c3cnccn3)cc(-c3cccs3)c2c1N`, for which the growth was 88.2%. Still for that read-out and setting: under `COc1ccc(OC)c([C@H]2c3[nH]c4ccccc4c3C[C@H]3C(=O)N(CCCCCCC(=O)NO)CC(=O)N23)c1` stands 86.9%; under `CCCCCCCCNC(=O)c1ccc(Cn2c(CCCC)nc3c(N)nc4ccccc4c32)cc1`, 14.9%; under `O=C1[C@@H]2Cc3c([nH]c4ccccc34)[C@H](c3c(Cl)cccc3Cl)N2C(=O)CN1C1CCN(Cc2c(F)cccc2F)CC1`, 81.7%. Still for that read-out and setting: the figure for `O=C(CCCCCCN1CC(=O)N2[C@@H](c3cccc(Cl)c3)c3[nH]c4ccccc4c3C[C@H]2C1=O)NO` is 61.2%; for `CC(C)N=C(N/C(N)=N/c1nc2ccccc2s1)NC(C)C` it is 48.2%; for `CCCCOc1ccc(S(=O)(=O)N2CCN(c3nccc(N4CCOCC4)n3)CC2)cc1` it is 71.4%. On the same count and under the same terms, under `O=[N+]([O-])c1ccc(-c2nnc(SCc3ccc(O)c4ncccc34)n2-c2ccccc2)cc1` stands 14.4%; under `Cc1ccc(Nc2ncnc3c2c(C)nn3-c2ccc([N+](=O)[O-])cc2)cc1`, 88.8%; under `COc1cc2cc(Oc3ccc(NC(=O)Nc4cc(C(F)(F)F)cc(C(F)(F)F)c4)cc3)c(C)nc2cc1OCCN(C)C`, 103%. On to `COc1cc2cc(Oc3ccc(NC(=O)Nc4cccc(C(F)(F)F)c4)cc3)c(C)nc2cc1OCCN(C)C`, for which the growth is 99%. Same read-out and setting: the figure for `N/C(=N\c1nc2ccc([N+](=O)[O-])cc2s1)C(Cl)(Cl)Cl` is 61.2%.

`Nc1ccc(-c2nnc(SCc3ccc(O)c4ncccc34)o2)cc1`: the growth is 8.55% (active). The same measure, in the same setting: under `Nc1c(C(=O)c2ccccc2)sc2nc(-c3cnccn3)cc(-c3cccs3)c12` stands 96.5%; under `C/C(=C(/C)C1CC1CCN(C(=O)c1ccccn1)S(=O)(=O)c1ccc(C)cc1)C1CCCCC1` (stereo unspecified), 98.4%. Same read-out and setting: under `Oc1ccc(CSc2nnc(-c3ccccc3)n2-c2ccccc2)c2cccnc12` stands 12.6%; under `Oc1ccc(CSc2nnc(-c3ccc(Oc4ccccc4)cc3)n2-c2ccccc2)c2cccnc12`, 13.8%.

For `O=C(CSc1ccc(-c2nc3ccccc3[nH]2)cn1)N1CCN(c2ccccc2F)CC1`, the growth is 89.8%.
